Measurements as given in PubChem BioAssay (EPA / NIEHS).
Inconclusive results are not listed. The source made the active and inactive calls. Rule for the calls: active = hit-call score of the fitted dose curve at least 0.9, where 1 is the maximum; inconclusive = response in the unintended direction; inactive = score below 0.9.

Assays:
[1] = molecular target: rat Serotonin Transporter (SERT), Slc6a4 (gene 25553) (UniProt P31652); experiment: NVS_TR_rSERT: NovaScreen (NVS) Transporter Assay for rat Serotonin Transporter (SERT) (AID 2283375)
In short: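 Rat forebrain membranes were incubated with test chemical for 1 hour; radioligand binding to SERT was measured by filter-based scintillation counting. Primary screen ran in duplicate at 25 uM, with actives followed up in concentration series; DMSO served as negative control.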

[2] = molecular target: human Norepinephrine Transporter (NET), SLC6A2 (gene 6530) (UniProt P23975); experiment: NVS_TR_hNET: NovaScreen (NVS) Transporter Assay for human Norepinephrine Transporter (NET) (AID 2283377);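 for AC50: displacement of radioligand from human NET seen as loss of scintillation signal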
Sequence of human Norepinephrine Transporter (NET), SLC6A2 (gene 6530) (P23975 whole entry, looked up): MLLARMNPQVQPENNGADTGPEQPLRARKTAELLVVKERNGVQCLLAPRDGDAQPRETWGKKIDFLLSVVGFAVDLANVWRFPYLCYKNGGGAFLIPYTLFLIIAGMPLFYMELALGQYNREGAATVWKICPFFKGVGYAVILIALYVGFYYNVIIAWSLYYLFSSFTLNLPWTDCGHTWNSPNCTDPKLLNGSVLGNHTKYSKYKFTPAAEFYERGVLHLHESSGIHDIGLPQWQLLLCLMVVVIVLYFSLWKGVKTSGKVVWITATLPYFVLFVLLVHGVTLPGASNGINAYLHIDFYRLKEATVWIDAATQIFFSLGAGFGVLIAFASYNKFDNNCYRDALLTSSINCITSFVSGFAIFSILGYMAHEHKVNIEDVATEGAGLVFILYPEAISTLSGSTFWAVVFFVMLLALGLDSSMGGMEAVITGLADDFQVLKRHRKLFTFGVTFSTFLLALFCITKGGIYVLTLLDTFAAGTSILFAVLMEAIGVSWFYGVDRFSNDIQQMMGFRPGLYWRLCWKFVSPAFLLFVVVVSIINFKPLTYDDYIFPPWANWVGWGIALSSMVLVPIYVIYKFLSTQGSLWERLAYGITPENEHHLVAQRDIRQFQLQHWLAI
In short: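 Cell-free radioligand binding using CHO-derived membrane protein expressing human NET, read by filter scintillation counting 1 h after dosing; loss of signal vs DMSO. Initial duplicate screen at 25 uM, actives retested in concentration series.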

[3] = molecular target: Norway rat Vesicular Monoamine Transporter (VMAT2), neurotransmitter transporter, Slc18a2 (gene 25549) (UniProt Q01827); experiment: NVS_TR_rVMAT2: NovaScreen (NVS) Transporter Assay for Norway rat Vesicular Monoamine Transporter (VMAT2), neurotransmitter transporter (AID 2283376);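 note: actives lower the bound radioligand signal below the DMSO level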
Sequence of Norway rat Vesicular Monoamine Transporter (VMAT2), neurotransmitter transporter, Slc18a2 (gene 25549) (Q01827 whole entry, looked up): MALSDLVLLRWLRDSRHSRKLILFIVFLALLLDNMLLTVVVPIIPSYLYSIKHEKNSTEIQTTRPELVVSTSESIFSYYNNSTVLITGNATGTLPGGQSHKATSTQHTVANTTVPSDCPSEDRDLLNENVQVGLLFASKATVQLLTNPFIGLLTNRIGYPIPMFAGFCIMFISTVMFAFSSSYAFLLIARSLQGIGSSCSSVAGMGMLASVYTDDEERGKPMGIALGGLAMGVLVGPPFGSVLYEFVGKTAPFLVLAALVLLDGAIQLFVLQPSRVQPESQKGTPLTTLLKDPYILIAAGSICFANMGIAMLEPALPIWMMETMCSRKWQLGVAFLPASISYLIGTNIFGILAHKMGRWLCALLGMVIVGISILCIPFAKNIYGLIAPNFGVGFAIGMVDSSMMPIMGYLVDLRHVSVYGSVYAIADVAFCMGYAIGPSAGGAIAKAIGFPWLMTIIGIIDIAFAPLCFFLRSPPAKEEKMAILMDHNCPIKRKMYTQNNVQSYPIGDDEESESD
In short: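 Radioligand displacement binding on rat forebrain tissue preparation, filter-based scintillation read-out 1 hour after dosing. Primary screen in duplicate at 25 uM, then concentration series for actives; loss of signal versus DMSO.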

[4] = molecular target: Agonist Androgen Response Element (ARE), AR (gene 367) (UniProt P10275); experiment: OT_AR_ARELUC_AG_1440: Odyssey Thera (OT) 24-hour CHO-K1 Luciferase Assay for Agonist Androgen Response Element (ARE) (AID 2283379)
Sequence of Agonist Androgen Response Element (ARE), AR (gene 367) (P10275 whole entry, looked up): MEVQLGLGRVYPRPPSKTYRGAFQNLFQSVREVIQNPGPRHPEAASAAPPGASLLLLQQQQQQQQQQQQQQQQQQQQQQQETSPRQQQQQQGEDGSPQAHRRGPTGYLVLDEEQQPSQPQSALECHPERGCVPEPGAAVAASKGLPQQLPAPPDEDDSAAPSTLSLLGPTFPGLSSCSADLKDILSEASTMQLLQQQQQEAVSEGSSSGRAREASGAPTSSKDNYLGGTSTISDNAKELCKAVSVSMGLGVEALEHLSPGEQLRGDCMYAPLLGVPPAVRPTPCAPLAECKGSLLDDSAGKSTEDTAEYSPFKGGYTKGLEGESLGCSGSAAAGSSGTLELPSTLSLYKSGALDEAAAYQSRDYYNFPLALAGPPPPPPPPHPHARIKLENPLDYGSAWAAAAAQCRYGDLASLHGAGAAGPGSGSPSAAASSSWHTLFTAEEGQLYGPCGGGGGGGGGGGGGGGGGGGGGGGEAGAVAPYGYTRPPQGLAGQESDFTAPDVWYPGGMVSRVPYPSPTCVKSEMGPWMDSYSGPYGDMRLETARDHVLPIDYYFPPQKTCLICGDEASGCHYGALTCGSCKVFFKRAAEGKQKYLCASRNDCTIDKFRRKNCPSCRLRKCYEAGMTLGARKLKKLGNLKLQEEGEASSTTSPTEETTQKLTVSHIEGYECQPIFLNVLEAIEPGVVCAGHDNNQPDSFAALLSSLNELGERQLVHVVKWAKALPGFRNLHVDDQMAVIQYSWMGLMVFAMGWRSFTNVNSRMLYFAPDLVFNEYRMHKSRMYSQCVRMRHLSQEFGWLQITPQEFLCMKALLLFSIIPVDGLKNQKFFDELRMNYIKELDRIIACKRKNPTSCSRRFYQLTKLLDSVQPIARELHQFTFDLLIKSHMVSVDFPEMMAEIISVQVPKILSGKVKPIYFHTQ
In short: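 CHO-K1 cells carrying an ARE-driven luciferase reporter were exposed to compounds for 24 h. Luminescence was then read after adding a D-luciferin/ATP mix, and activity was scored as a gain in signal over DMSO vehicle.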

[5] = molecular target: Estrogen receptor beta (Homo sapiens) (UniProt Q92731); experiment: OT_ER_ERbERb_1440: Odyssey Thera (OT) 24-hour HEK293T Protein-Complementation Assay for Estrogen Receptor-beta/-beta Homodimer (AID 2283380);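 note: scored as signal increase over DMSO baseline for both agonists and antagonists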
Sequence of Estrogen receptor beta (Homo sapiens) (Q92731 whole entry, looked up, the tested form may be a part): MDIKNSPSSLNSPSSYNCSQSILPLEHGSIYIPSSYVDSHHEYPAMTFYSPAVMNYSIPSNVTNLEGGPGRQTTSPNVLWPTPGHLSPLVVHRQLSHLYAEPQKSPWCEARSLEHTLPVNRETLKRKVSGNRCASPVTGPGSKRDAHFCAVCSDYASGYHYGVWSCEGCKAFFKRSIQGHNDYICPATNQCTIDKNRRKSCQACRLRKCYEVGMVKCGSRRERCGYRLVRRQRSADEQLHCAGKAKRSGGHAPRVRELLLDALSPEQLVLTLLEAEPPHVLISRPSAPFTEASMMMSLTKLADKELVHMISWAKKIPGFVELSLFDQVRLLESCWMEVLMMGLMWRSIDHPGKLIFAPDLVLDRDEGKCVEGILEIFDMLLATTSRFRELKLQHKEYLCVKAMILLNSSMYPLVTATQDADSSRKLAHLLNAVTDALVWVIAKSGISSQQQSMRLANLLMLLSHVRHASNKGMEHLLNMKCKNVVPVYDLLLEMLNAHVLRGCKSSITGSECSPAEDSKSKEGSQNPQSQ
In short: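 HEK293T cells stably expressing ER beta LBD (aa 310-547) homodimer fragment-complementation reporter, dosed 24 h. Cells formaldehyde-fixed, Draq5-stained; gain in nuclear (agonist) or nuclear plus cytoplasmic (antagonist) fluorescence versus DMSO read by laser scanning cytometry.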

[6] = molecular target: Bile acid receptor (Homo sapiens) (UniProt Q96RI1); experiment: OT_FXR_FXRSRC1_0480: Odyssey Thera (OT) 8-hour HEK293T Protein-Complementation Assay for Farnesoid X receptor/SRC-1 Co-activator (AID 2283383)
Sequence of Bile acid receptor (Homo sapiens) (Q96RI1 whole entry, looked up, the tested form may be a part): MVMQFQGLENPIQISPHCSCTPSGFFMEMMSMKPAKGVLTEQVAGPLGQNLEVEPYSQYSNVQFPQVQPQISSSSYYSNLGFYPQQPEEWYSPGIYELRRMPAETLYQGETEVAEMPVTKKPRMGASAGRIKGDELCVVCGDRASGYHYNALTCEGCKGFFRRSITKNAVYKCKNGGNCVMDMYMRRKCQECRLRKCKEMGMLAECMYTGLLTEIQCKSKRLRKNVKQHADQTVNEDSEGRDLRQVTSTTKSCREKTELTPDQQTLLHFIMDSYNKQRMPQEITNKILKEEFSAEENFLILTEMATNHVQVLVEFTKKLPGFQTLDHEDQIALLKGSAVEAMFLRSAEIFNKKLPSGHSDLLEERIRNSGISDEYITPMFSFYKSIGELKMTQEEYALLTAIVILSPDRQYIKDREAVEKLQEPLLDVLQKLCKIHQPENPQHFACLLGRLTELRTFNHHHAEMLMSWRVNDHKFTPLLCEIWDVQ
In short: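 HEK293T protein-fragment complementation assay: FXR and SRC-1 coactivator are fused to reporter fragments, and their interaction restores a fluorescent reporter. Readout was taken 8 h after dosing, with gain of signal fit relative to DMSO.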

[7] = molecular target: Retinoic acid receptor RXR-alpha (Homo sapiens) (UniProt P19793); experiment: OT_NURR1_NURR1RXRa_1440: Odyssey Thera (OT) 24-hour HEK293T Protein Complementation Assay for Nurr1/retinoid X receptor (RXR) (AID 2283386)
Sequence of Retinoic acid receptor RXR-alpha (Homo sapiens) (P19793 whole entry, looked up, the tested form may be a part): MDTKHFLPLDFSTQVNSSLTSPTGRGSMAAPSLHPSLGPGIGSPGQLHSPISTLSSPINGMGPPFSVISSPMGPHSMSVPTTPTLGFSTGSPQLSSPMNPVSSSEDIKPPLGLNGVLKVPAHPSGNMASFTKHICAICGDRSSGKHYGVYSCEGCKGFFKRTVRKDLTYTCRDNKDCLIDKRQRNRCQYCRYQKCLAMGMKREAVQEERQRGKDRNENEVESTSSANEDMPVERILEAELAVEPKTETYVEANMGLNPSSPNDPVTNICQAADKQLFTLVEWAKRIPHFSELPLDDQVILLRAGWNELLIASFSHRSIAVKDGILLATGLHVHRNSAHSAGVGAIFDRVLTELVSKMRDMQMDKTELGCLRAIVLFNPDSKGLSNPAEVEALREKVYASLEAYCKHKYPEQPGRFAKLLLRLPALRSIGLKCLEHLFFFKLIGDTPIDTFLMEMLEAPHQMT
In short: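 HEK293T protein-fragment complementation of Nurr1 and RXRα fused to reporter fragments; compounds 24 h. Fluorescence gain from reconstituted reporter fitted versus DMSO.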

[8] = molecular target: Retinoic acid receptor RXR-alpha (Homo sapiens) (UniProt P19793); experiment: OT_NURR1_NURR1RXRa_0480: Odyssey Thera (OT) 8-hour HEK293T Protein Complementation Assay for Nurr1/retinoid X receptor (RXR) (AID 2283385)
In short: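 HEK293T cells expressing Nurr1 and RXRα fused to reporter fragments (protein-fragment complementation); fluorescence measured 8 h after dosing. Gain of signal fitted relative to DMSO.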

[9] = molecular target: Estrogen receptor (Homo sapiens) (UniProt P03372); experiment: OT_ERa_GFPERaERE_0120: Odyssey Thera (OT) 2-hour HeLa Transcription Induction Assay for Estrogen Receptor (AID 2283382)
Sequence of Estrogen receptor (Homo sapiens) (P03372 whole entry, looked up): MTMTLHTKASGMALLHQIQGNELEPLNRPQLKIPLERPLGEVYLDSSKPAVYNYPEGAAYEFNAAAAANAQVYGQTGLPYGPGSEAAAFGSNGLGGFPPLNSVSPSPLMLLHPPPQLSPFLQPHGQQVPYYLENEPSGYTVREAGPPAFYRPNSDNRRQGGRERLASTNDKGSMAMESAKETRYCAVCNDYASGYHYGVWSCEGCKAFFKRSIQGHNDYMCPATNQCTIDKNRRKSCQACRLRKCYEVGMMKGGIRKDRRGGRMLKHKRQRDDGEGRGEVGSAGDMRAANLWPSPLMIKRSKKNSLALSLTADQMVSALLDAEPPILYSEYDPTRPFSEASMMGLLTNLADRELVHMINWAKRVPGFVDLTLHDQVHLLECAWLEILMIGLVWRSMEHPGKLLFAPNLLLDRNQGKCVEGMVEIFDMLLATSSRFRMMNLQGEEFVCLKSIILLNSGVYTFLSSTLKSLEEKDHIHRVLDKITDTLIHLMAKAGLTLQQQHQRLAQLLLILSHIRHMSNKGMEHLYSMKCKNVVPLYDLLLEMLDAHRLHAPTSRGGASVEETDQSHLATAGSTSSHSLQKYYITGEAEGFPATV
In short: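 HeLa cells were dosed for 2 h, then GFP reporter induction was quantified by fluorescence microscopy with high-content image analysis. Gain of signal fitted against DMSO baseline.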

[10] = molecular target: mouse Estrogen Receptor alpha (Era), Esr1 (gene 13982) (UniProt P19785); experiment: NVS_NR_mERa: NovaScreen (NVS) Nuclear Receptor Binding Assay for mouse Estrogen Receptor alpha (Era) (AID 2283378);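 note: hit means loss of bound radioligand signal relative to DMSO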
Sequence of mouse Estrogen Receptor alpha (Era), Esr1 (gene 13982) (P19785 whole entry, looked up): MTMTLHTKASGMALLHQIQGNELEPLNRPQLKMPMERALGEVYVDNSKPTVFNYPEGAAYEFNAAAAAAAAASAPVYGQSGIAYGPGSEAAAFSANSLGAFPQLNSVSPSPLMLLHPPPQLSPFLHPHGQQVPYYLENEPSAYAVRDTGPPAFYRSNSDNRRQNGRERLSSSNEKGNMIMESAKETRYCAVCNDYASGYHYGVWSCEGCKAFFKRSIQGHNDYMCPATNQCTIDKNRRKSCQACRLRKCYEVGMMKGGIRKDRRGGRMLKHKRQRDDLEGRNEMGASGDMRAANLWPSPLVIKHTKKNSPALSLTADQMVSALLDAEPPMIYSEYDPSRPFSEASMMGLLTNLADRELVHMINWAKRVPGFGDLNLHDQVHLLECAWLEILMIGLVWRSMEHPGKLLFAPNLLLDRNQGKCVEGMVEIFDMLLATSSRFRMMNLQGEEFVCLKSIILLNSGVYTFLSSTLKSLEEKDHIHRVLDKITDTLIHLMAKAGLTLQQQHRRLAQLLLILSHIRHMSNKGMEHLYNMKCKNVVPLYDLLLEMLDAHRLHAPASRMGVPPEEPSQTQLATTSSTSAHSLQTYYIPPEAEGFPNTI
In short: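 Cell-free radioligand binding with extracted mouse Era protein; competitive displacement of radiolabelled ligand, read by filter-based scintillation counting 18 hours after dosing. Loss of signal versus DMSO baseline taken as binding; single screening concentration 25 uM, actives followed in concentration series.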

O=[N+]([O-])c1cccc2ccccc12
AC50 [1]: 9.17 µM (active)

Cc1ccc(OP(=O)(Oc2ccc(C)cc2C)Oc2ccc(C)cc2C)c(C)c1
AC50 [2]: 1.47 µM (active)

O=C1C=CC(=O)c2ccccc21
AC50 [1]: 28.9 µM (active)

O=C(O)COc1cc(Cl)c(Cl)cc1Cl
outcome [3]: inactive
outcome [4]: inactive
outcome [5]: inactive
outcome [6]: inactive
outcome [7]: inactive

Cc1ccc(CCl)cc1
AC50 [1]: 16.6 µM (active)

Nc1nc(N)nc(Cl)n1
outcome [1]: inactive

CCOC(=O)CCN(SN(C)C(=O)Oc1cccc2c1OC(C)(C)C2)C(C)C
AC50 [2]: 9.18 µM (active)

CCCCCCCCCCCCc1cccc(S(=O)(=O)O)c1
AC50 [2]: 18.7 µM (active)
outcome [8]: inactive
outcome [7]: inactive

CCCCCCCCCCCCN(C)C
outcome [3]: inactive
outcome [2]: inactive
outcome [5]: inactive
outcome [9]: inactive
outcome [6]: inactive
outcome [7]: inactive

CCOP(=O)(OCC)OC(=CCl)c1ccc(Cl)cc1Cl
AC50 [3]: 10.9 µM (active)

O=C(NC(=O)c1c(F)cccc1F)Nc1cc(Cl)c(Oc2ncc(C(F)(F)F)cc2Cl)c(Cl)c1
outcome [10]: inactive

O=C(N[C@H]1CN2CCC1CC2)c1ccc2c(c1)OCCO2
outcome [3]: inactive
outcome [5]: inactive
outcome [8]: inactive
outcome [7]: inactive

N#Cc1cccnc1
outcome [3]: inactive
outcome [5]: inactive
outcome [9]: inactive
outcome [8]: inactive
outcome [7]: inactive

O=C(NC(=O)c1c(F)cccc1F)Nc1cc(Cl)c(OC(F)(F)C(F)C(F)(F)F)cc1Cl (configuration not stated)
outcome [4]: inactive
outcome [5]: inactive
outcome [9]: inactive
AC50 [6]: 50 µM (active)
AC50 [8]: 66.5 µM (active)
AC50 [7]: 50 µM (active)

O=c1[nH]c2ccccc2n1C1CCN(CCCC(c2ccc(F)cc2)c2ccc(F)cc2)CC1
outcome [10]: inactive

CCOCn1c(-c2ccc(Cl)cc2)c(C#N)c(Br)c1C(F)(F)F
outcome [10]: inactive
AC50 [5]: 12.6 µM (active)
outcome [9]: inactive
AC50 [6]: 12.3 µM (active)
AC50 [8]: 9.59 µM (active)
AC50 [7]: 25.2 µM (active)

O=C(CCl)Nc1ccccc1
outcome [10]: inactive
outcome [4]: inactive
outcome [5]: inactive
outcome [9]: inactive
outcome [6]: inactive

CNC(=O)O/N=C/C(C)(C)S(C)(=O)=O
AC50 [4]: 0.623 µM (active)
outcome [5]: inactive
outcome [9]: inactive
outcome [7]: inactive

CC(C)N(C(=O)CCl)c1ccccc1
AC50 [10]: 6.48 µM (active)
outcome [4]: inactive
outcome [5]: inactive
outcome [9]: inactive

COCCl
AC50 [4]: 1.22 µM (active)
outcome [5]: inactive
outcome [6]: inactive

O=C1c2ccccc2C(=O)C1C(=O)C(c1ccccc1)c1ccc(Cl)cc1 (configuration not stated)
AC50 [10]: 1.12 µM (active)
outcome [4]: inactive
outcome [9]: inactive
AC50 [8]: 50 µM (active)
AC50 [7]: 73.2 µM (active)

CCCSP(=S)(OCC)Oc1ccc(SC)cc1 (configuration not stated)
outcome [5]: inactive
outcome [9]: inactive
AC50 [6]: 22.8 µM (active)

CC(=Cc1ccccc1)[N+](=O)[O-]
outcome [10]: inactive
outcome [4]: inactive
outcome [5]: inactive
AC50 [9]: 19.8 µM (active)

CCC[CH2][Sn]([Cl])([Cl])[CH2]CCC
outcome [10]: inactive
outcome [5]: inactive
AC50 [9]: 3.3 µM (active)

CC(O)(CS(=O)(=O)c1ccc(F)cc1)C(=O)Nc1ccc(C#N)c(C(F)(F)F)c1 (configuration not stated)
AC50 [10]: 0.026 µM (active)
AC50 [5]: 1.75 µM (active)
outcome [9]: inactive
outcome [7]: inactive

N#CCC#N
outcome [4]: inactive
outcome [5]: inactive
outcome [9]: inactive

Oc1c(Cl)cc(Cl)cc1Cl
outcome [5]: inactive

CC(C)(C1CCC(O)CC1)C1CCC(O)CC1 (configuration not stated)
outcome [10]: inactive

Oc1c(Br)cc(Br)cc1Br
outcome [10]: inactive
outcome [5]: inactive
outcome [9]: inactive
outcome [8]: inactive
outcome [7]: inactive

COC(=O)c1cc(Oc2ccc(Cl)cc2Cl)ccc1[N+](=O)[O-]
outcome [10]: inactive

O=S1OC[C@@H]2[C@H](CO1)[C@]1(Cl)C(Cl)=C(Cl)[C@@]2(Cl)C1(Cl)Cl (some centres not stated)
outcome [10]: inactive
outcome [4]: inactive
outcome [9]: inactive
AC50 [6]: 43.3 µM (active)
AC50 [8]: 91.8 µM (active)
outcome [7]: inactive

C=CC(=O)[O][Sn]([CH2]CCC)([CH2]CCC)[CH2]CCC
outcome [10]: inactive

O=C(Cl)OCCOCCOC(=O)Cl
AC50 [10]: 6.49 µM (active)

Cc1cc(Cl)ccc1OCCCC(=O)O
outcome [4]: inactive
outcome [5]: inactive
outcome [6]: inactive
outcome [8]: inactive
outcome [7]: inactive

O=S(=O)(Oc1ccc(Cl)cc1)c1ccc(Cl)cc1
outcome [10]: inactive

O=[N+]([O-])c1ccc(Cl)c([N+](=O)[O-])c1
outcome [4]: inactive

OCC(c1ccc(Cl)cc1)c1ccc(Cl)cc1
outcome [10]: inactive

C=CC(Cl)CCl (configuration not stated)
outcome [4]: inactive
outcome [5]: inactive
outcome [8]: inactive
outcome [7]: inactive

O=S1(=O)OC(c2cc(Br)c(O)c(Br)c2)(c2cc(Br)c(O)c(Br)c2)c2ccccc21
outcome [10]: inactive
AC50 [4]: 0.214 µM (active)
outcome [5]: inactive
outcome [9]: inactive
AC50 [8]: 71.9 µM (active)
AC50 [7]: 14.4 µM (active)

CCC[CH2][Sn]([CH2]CCC)([CH2]CCC)[CH2]CCC
outcome [5]: inactive

Nc1ccc(Br)cc1
outcome [10]: inactive

CCOc1ccc(N)cc1
outcome [5]: inactive
outcome [9]: inactive
outcome [8]: inactive
outcome [7]: inactive
